SRC1 inh: inhibitors of human steroid receptor coactivator 1 (SRC1); Q15788; 360,000 tested, 0.12% active; inhibition, % at 3.6 µM; HEK293 GAL4-SRC1 luciferase reporter, luminescence; AID 588354;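 active = inhibition above the campaign mean plus 3 SD, with each screening campaign given its own cutoff, cut at about 60% in these data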
NR5A2 inv ag: inverse agonists of human LRH-1 (NR5A2); O00482; HEK293T StAR-luciferase reporter, LRH-1 transfected, 24 h; inhibition, % at 3.6 µM; 360,000 tested, 0.13% active; AID 602396;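 active = inhibition above the mean inhibition of all tested compounds plus 3 SD, cut at about 73% in these data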
NCOA3 inh: human NCOA3 inhibition; inhibition, % at 3.6 µM; Q9Y6Q9; 360,000 tested, 0.17% active; HEK293 GAL4-SRC3 luciferase reporter, luminescence;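 active = inhibition above a per-campaign cutoff, the mean of all compounds plus 3 SD, cut at about 60% in these data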;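 note: higher means less SRC3-driven luciferase light from the GAL4 reporter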
NCOA2 inhibitor: inhibits human steroid receptor coactivator 2. AID 651957. Q15596. HEK293 GAL4-SRC2 luciferase reporter, luminescence. 370,000 tested, 0.17% active. inhibition, % at 9 µM;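 active = inhibition above the mean inhibition of all tested compounds plus 3 SD, set per campaign, cut at about 52% in these data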
COUP-TFII inh: NR2F2 (human) inhibition, primary screen; P24468; HEK293T NGFI-A luciferase reporter, luminescence; inhibition, % at 8.6 µM; 370,000 tested, 0.7% active; AID 686940;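 active = inhibition above a per-plate cutoff, mean inhibition of test wells between control levels plus 3 SD, cut at about 38% in these data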;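 note: cells cotransfected with COUP-TFII expression vector driving the NGFI-A reporter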
Target sequence (P24468 whole entry, looked up): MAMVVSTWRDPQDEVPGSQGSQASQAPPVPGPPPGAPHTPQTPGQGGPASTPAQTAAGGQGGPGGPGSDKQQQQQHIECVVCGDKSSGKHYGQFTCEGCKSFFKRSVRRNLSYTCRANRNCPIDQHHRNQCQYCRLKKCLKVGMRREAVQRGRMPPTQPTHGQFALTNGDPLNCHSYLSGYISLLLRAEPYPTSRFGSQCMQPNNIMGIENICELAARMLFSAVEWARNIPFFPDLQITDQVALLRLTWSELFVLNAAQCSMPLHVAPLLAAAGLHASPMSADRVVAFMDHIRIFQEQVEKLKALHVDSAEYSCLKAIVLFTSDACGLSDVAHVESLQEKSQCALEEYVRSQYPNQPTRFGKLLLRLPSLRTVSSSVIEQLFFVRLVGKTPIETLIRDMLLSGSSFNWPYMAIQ
VP16 Luc counter: VP16 inhibition counter-screen for COUP-TFII; shares compounds with COUP-TFII inh; HEK293 Gal4-VP16 luciferase reporter, luminescence; inhibition, % at 8.5 µM; 2,500 tested, 25% active; AID 687007; in the data active = inhibition above about 13%
COUP-TFII conf: COUP-TFII (NR2F2) inhibition, confirmation assay; inhibition, % at 8.5 µM; 2,500 tested, 45% active; AID 687008; shares compounds with COUP-TFII inh; HEK293 NGFI-A luciferase reporter, luminescence;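 active = mean inhibition over three repeats above a set limit taken from the earlier primary screen, cut at about 38% in these data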
Large screens that a line does not name were inactive (follow-up assays come after a bar, where shown); ! = repeats disagree. This is a sample that favours compounds with a hit; in the whole collection about 0.81% have one here.

CC1=C(C(=O)Nc2ccccc2)C(c2ccco2)n2ncnc2N1 (centres undefined)	none
Cc1noc(C)c1COc1ccccc1C(=O)N(C)Cc1ccc(F)cc1	none
Cc1cccc(Nc2ncnc3ccc(Br)cc23)c1	COUP-TFII inh 44.9 | VP16 Luc counter inactive | COUP-TFII conf inactive
CCc1cc(OCCN(C)C)ccc1Cl	none
CCOC(=O)c1ccc(-c2ccc(N3C(c4ccsc4)=Cc4ccc(F)cc4C3c3c[nH]c4ccc(C#N)cc34)cc2)cc1F (centres undefined)	NCOA2 inhibitor 78.8, COUP-TFII inh 56.0 (no result: SRC1 inh, NCOA3 inh) | VP16 Luc counter inactive | COUP-TFII conf inactive
COc1ccc(CCC(=O)N2CCN(c3ccc(OC)cc3)CC2)cc1	none
Fc1ccc(COc2ccccc2CNCc2ccncc2)cc1	none
Cc1cc[n+](CC(=O)c2cccs2)cc1	none
CCCn1c(CN(C)Cc2ccccc2)nc2c1c(=O)n(C)c(=O)n2C	none
Cc1ccc(OCC(=O)c2cc(C)n(-c3ccccc3)c2C)c([N+](=O)[O-])n1	NCOA2 inhibitor 78, COUP-TFII inh 53 | VP16 Luc counter inactive | COUP-TFII conf inactive
O=C(Nc1nc2ccccc2[nH]1)c1ccccc1F	NCOA3 inh 64.4, NCOA2 inhibitor 65.3, COUP-TFII inh 62.4 | VP16 Luc counter 33.4 | COUP-TFII conf 47.9
CCN1/C(=C/c2ccc3cccc(C)c3[n+]2CC)Sc2ccccc21	COUP-TFII inh 74.3 | VP16 Luc counter 19.0 | COUP-TFII conf 65.8
COC(=O)c1sc2cc(C(F)(F)F)cnc2c1-c1ccccn1	none
Cc1noc(C)c1CSCC(=O)N1CCN(c2ccc([N+](=O)[O-])cc2)CC1	COUP-TFII inh 37.7 | VP16 Luc counter inactive | COUP-TFII conf inactive
O=C(Nc1nc(-c2ccc(S(=O)(=O)N3CCCCCC3)cc2)cs1)c1cccs1	COUP-TFII inh 55.5 | VP16 Luc counter inactive | COUP-TFII conf inactive
COc1ccc(OCC(=O)Nc2ccc(N3CCN(C(=O)c4ccco4)CC3)cc2)cc1	none
O=S(Cc1ccc(Br)cc1)Cc1nnc(SCc2ccc(Cl)cc2)n1-c1ccccc1 (centres undefined)	COUP-TFII inh 45.2 | VP16 Luc counter inactive | COUP-TFII conf inactive
Cc1c(C(=O)c2ccccc2)c2ccccn2c1CCC#N	none
COc1ccc(N2CCN(C(=O)CCCCCn3c(=S)[nH]c4ccc(N5CCOCC5)cc4c3=O)CC2)cc1	COUP-TFII inh 42.2 | VP16 Luc counter inactive | COUP-TFII conf inactive
COCCn1c(C)cc(C(=O)COC(=O)c2ccccc2Br)c1C	SRC1 inh 80.7, NR5A2 inv ag 77.8, NCOA3 inh 80.8, NCOA2 inhibitor 74.4, COUP-TFII inh 87.4 | VP16 Luc counter 72.3 | COUP-TFII conf 95.2
CCCCCCCn1ccc(=N)cc1	NR5A2 inv ag 79, COUP-TFII inh 80 | VP16 Luc counter 24 | COUP-TFII conf 77
Cc1ccc(C(=O)Nc2sc(C)c(-c3ccccc3)c2C(N)=O)cc1[N+](=O)[O-]	COUP-TFII inh 56.3 | VP16 Luc counter 26.7 | COUP-TFII conf 84.2
C#CC[N+](C)(C)CCCCCCCCCCCC	COUP-TFII inh 41 | VP16 Luc counter inactive | COUP-TFII conf inactive
Cc1ccc(-c2csc(NC(=O)c3ccc(S(=O)(=O)N4CCc5ccccc54)cc3)n2)cc1	none
CCOc1ccc(C(=O)Nc2nc3ccccc3[nH]2)cc1OCC	COUP-TFII inh 51.5 | VP16 Luc counter inactive | COUP-TFII conf inactive
COc1cc(CSc2ncn[nH]2)c(OC)cc1CSc1ncn[nH]1	none
O=C(O)CSCC(=O)Nc1ccc(C2CCCCC2)cc1	SRC1 inh 75.7, NR5A2 inv ag 79.6, NCOA3 inh 74.4, NCOA2 inhibitor 90.6, COUP-TFII inh 90.4 | VP16 Luc counter 83.2 | COUP-TFII conf 77.0
COc1ccccc1N1CCN(C(=O)c2ccc(Br)o2)CC1	none
Cc1ccc(-n2[nH]c(=O)c(-c3ccccn3)c2C)cc1	COUP-TFII inh 43.9 | VP16 Luc counter inactive | COUP-TFII conf inactive
O=C(Nc1cccc(S(=O)(=O)N2CCOCC2)c1)c1cccc(S(=O)(=O)N2CCCC2)c1	none
FC(F)(F)c1ccc2nc(CNc3nc(N4CCOCC4)nc4c3ncn4-c3ccsc3)[nH]c2c1	COUP-TFII inh 68.8 (no result: SRC1 inh, NR5A2 inv ag, NCOA3 inh, NCOA2 inhibitor) | VP16 Luc counter 23.4 | COUP-TFII conf 42.5
COc1ccc(-c2oc3ccc(N4CCOCC4)cc3c2C#CCO)cc1	COUP-TFII inh 71.4 | VP16 Luc counter inactive | COUP-TFII conf 53.4
c1ccc(CNc2ncnc3c2oc2ccccc23)nc1	none
Cc1cc(N2CCN(c3nc4ccccc4s3)CC2)n2ncnc2n1	COUP-TFII inh 67.7 | VP16 Luc counter inactive | COUP-TFII conf 71.3
COCCn1c(C)cc(C(=O)COc2nc3ccccc3nc2C)c1C	COUP-TFII inh 67.3 | VP16 Luc counter inactive | COUP-TFII conf 46.7
CCOc1ccc(C2NC(=O)NC(C)=C2C(=O)OCc2ccccc2)cc1 (centres undefined)	none
Cc1cc(C(=O)COC(=O)C2=COCCO2)c(C)n1-c1ccccc1	COUP-TFII inh 65 | VP16 Luc counter 16 | COUP-TFII conf 74
COc1cc(C2Nc3cccc4cccc(c34)N2)ccc1OC(C)=O	none (no result: NCOA2 inhibitor, COUP-TFII inh)
O=[N+]([O-])c1cccc2[nH]c(CNc3nc(N4CCOCC4)nc4c3ncn4-c3ccsc3)nc12	COUP-TFII inh 66.7 (no result: SRC1 inh, NR5A2 inv ag, NCOA3 inh, NCOA2 inhibitor) | VP16 Luc counter 25.2 | COUP-TFII conf 40.8
Cc1c(C(C)C)c(=O)n(-c2ccc(S(=O)(=O)N3CCOCC3)cc2)n1C	none
CCOc1ccc2nc(N3CCC(C(=O)Nc4nnc(CC)s4)CC3)sc2c1	none
COc1ccc(-c2csc(NC(=O)c3ccccc3NS(=O)(=O)c3ccc(F)c(F)c3)n2)cc1	SRC1 inh 64.3, NR5A2 inv ag 87.0, NCOA3 inh 78.7, COUP-TFII inh 61.1 | VP16 Luc counter inactive | COUP-TFII conf 60.7
C1=CCC(CN2CCN(C3CCCCCC3)CC2)CC1 (centres undefined)	none
O=C(CN1C(=O)NC2(CCc3ccccc32)C1=O)Nc1ccccc1C(F)(F)F (centres undefined)	none
CCN(CC)S(=O)(=O)c1ccc(C)c(NC(=S)N2CCN(C/C=C/c3ccccc3)CC2)c1	COUP-TFII inh 43 | VP16 Luc counter inactive | COUP-TFII conf inactive
NC(=O)c1ccsc1NC(=O)c1ccc(S(=O)(=O)N2CCCc3ccccc32)cc1	COUP-TFII inh 38.2 | VP16 Luc counter inactive | COUP-TFII conf inactive
O=C(Nc1ccc(OCC(F)(F)C(F)F)c(C(F)(F)F)c1)c1ccccc1O	COUP-TFII inh 69.4 | VP16 Luc counter inactive | COUP-TFII conf inactive
Nn1cnnc1SCC(=O)Nc1ccc(C2CCCCC2)cc1	none
Cc1c(CC(=O)O)c(=O)oc2c(C)c(OCc3ccccc3Br)ccc12	none
COc1cccc(NC(=O)Nc2nc(-c3ccc(OC)c(OC)c3)cs2)c1	SRC1 inh 71.1, NCOA3 inh 71.8, NCOA2 inhibitor 75.2, COUP-TFII inh 73.1 | VP16 Luc counter 72.2 | COUP-TFII conf 100.4
